The structures appear in SMILES notation. The panel holds about 83,000 compounds, 20% with a hit somewhere; the sample as a whole holds those more often.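 Each cell line was grown in a 96-well plate and treated with one concentration of compound for 48 hours. Values below 10 were considered active.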 A number with no mark means an inactive call. The source made the active and inactive calls.

Results on 18 compounds are retold here after PubChem BioAssay (NCI).

Holding throughout (experiment): NCI-60 one-dose screen, 48 h (100 = growth as untreated, 0 = no growth, -100 = all killed)
Conditions in all cases: 10 µM unless noted

Experiment [1] deals with BT-549 breast.
In experiment [2] the test system is MDA-MB-435 melanoma.
Experiment [3] deals with SW-620 colon.
The test system of experiment [4] is MCF7 breast.
The test system of experiment [5] is HCT-116 colon.
For experiment [6], the system named is HCC-2998 colon.
The test system of experiment [7] is KM12 colon.

In the case of `COc1ccc(CN2C(=O)/C(=C/c3nc(CO)cs3)SC2=S)cc1`, the growth in experiment [1] is 99.9%; in experiment [2], 89.7%; in experiment [3], 77.8%; in experiment [4], 12%; in experiment [5] it was 75%; in experiment [6], 109%. Also, in experiment [7], the growth is 9.43% (active).

Turning to `O=C(CSc1nnc(-c2ccc(Cl)cc2)n1-c1ccccc1)Nc1ccc(F)cc1`, the growth is 93.2% in experiment [1]; 92.9% in experiment [2]; 82.3% in experiment [3]; 81.6% in experiment [4]; 46% in experiment [5]; 100% in experiment [6]. Further, in experiment [7], the growth was 82.4%.

Consider `Oc1ccc(CSc2nnc(-c3ccc(Br)cc3)o2)c2cccnc12`, for which the growth in experiment [1] is 43%; in experiment [2], 29.3%; in experiment [3], 17.7%; in experiment [4], 16%; in experiment [5], 23%; in experiment [6], 44.9%. Moreover, in experiment [7], the growth was 19.1%.

In the case of `Cn1cc(-c2nnc(N)nc2-c2cn(C)c3ccc(F)cc23)c2cc(F)ccc21`, the growth is 99.8% in experiment [1]; 101% in experiment [2]; 102% in experiment [3]; 87.2% in experiment [4]; 92.7% in experiment [5]; 104% in experiment [6]. In addition, in experiment [7], the growth is 90.8%.

For `COC[C@@]1(C)CC[C@]2(C)CC[C@]3(C)C(=CC[C@@H]4[C@@]5(C)CCCNC(C)(C)[C@@H]5CC[C@]43C)C2C1` (stereo not given in full), the growth in experiment [1] is 87.4%; in experiment [2], 44.2%; in experiment [3] it was 53.2%; in experiment [4], 23.9%; in experiment [5], 40.1%; in experiment [7], 61.4%.

`CS(=O)(=O)c1nccc(-c2c(-c3ccc(F)c(OCc4ccc(F)cc4)c3)nc3sccn23)n1`: the growth is 69.8% in experiment [1]; 97.3% in experiment [2]; 88.2% in experiment [3]; -6.26% (active) in experiment [4]; 90.2% in experiment [5]; -63.6% (active) in experiment [6]. Also, the growth in experiment [7] is 41.5%.

On to `CCOC(=O)c1c(NCC(=O)Nc2ccc(Br)cc2)sc2c1CCCC2`, for which the growth in experiment [1] was 23.9%; in experiment [2] it was 42.9%; in experiment [3] it was 8.98% (active); in experiment [4], 11.9%; in experiment [5], 7.99% (active); in experiment [7], 70.2%.

Turning to `COc1c([C@@H](CC(C)C)OC(C)=O)ccc2c1C(=O)OCc1cc(C)cc(O)c1O2`, the growth in experiment [1] is 31.3%; in experiment [2] it was 30%; in experiment [3] it was 20%; in experiment [4], 18.4%; in experiment [5], 12.3%; in experiment [6], 35%. For the same compound, the growth in experiment [7] was 30.7%.

On to `COc1ccc(-c2nn(-c3ccccc3)cc2/C=C/C(=O)c2ccc(NC(=O)CCCCCCC(=O)NO)cc2)cc1`, for which the growth in experiment [1] is 105%; in experiment [2], 104%; in experiment [3], 111%; in experiment [4], 94.2%; in experiment [5] it was 95.5%; in experiment [6] it was 108%. Further, the growth in experiment [7] was 95.9%.

In the case of `O=C1[C@H]2Cc3c([nH]c4ccccc34)[C@@H](c3ccc(Cl)cc3)N2C(=O)CN1C1CCN(Cc2c(Cl)cccc2Cl)CC1`, the growth in experiment [1] was 97.2%; in experiment [2], 97.1%; in experiment [3], 106%; in experiment [4], 87%; in experiment [6], 101%; in experiment [7], 87.9%.

Take `Oc1ccc(CSc2nnc(-c3ccc(Oc4ccccc4)cc3)o2)c2cccnc12`: the growth in experiment [1] was 49.8%; in experiment [2], 29.9%; in experiment [3] it was 2.32% (active); in experiment [4], 16%; in experiment [5] it was 1.74% (active); in experiment [6], 29.4%. The growth in experiment [7] was 9.88% (active).

As for `Nc1ccc(-c2nnc(SCc3ccc(O)c4ncccc34)n2-c2ccccc2)cc1`, the growth in experiment [1] is 18.5%; in experiment [2] it was 14.8%; in experiment [3], 19.2%; in experiment [4], 5.58% (active); in experiment [5], 8.87% (active); in experiment [6], 29.1%. Also, in experiment [7], the growth is 17.8%.

`CN1CCN(Cc2ccc(NC(=O)c3cncc(C#Cc4cnc5ccc(O[C@H]6CCOC6)nn45)c3)cc2C(F)(F)F)CC1`: the growth in experiment [1] is -33.9% (active); in experiment [2], -86.8% (active); in experiment [3], -32.4% (active); in experiment [4], -62.6% (active); in experiment [5] it was -88.1% (active); in experiment [6], -61.3% (active). Also, in experiment [7], the growth was -52.3% (active).

For `CC(=O)Nc1nc2c(s1)C1=CC[C@H]3[C@@H]4CC[C@H](C(C)=O)[C@@]4(C)CC[C@@H]3[C@@]1(C)CC2`, the growth in experiment [1] was 62.3%; in experiment [3], 82.3%; in experiment [4], 20.6%; in experiment [5] it was 60.4%; in experiment [6], 96.9%; in experiment [7] it was 47.7%.

As for `COc1ccc(C(=O)n2cc(C=O)c3ccccc32)cc1`, the growth in experiment [1] was 100%; in experiment [2], 88.8%; in experiment [3] it was 90%; in experiment [4] it was 82.1%; in experiment [6], 104%; in experiment [7], 102%.

In the case of `Cc1ccc(-c2cc(-c3cccc4ccccc34)n3c(n2)nc2ccccc23)cc1`, the growth is 69.1% in experiment [1]; 65% in experiment [2]; 45.2% in experiment [3]; 22.6% in experiment [4]; 43.4% in experiment [5]; 92% in experiment [6]. For the same compound, the growth in experiment [7] is 78.9%.

In the case of `CCN1C(=O)N(CC)C2SC(N/N=C/c3ccccc3F)=NC21` (stereo not given), the growth is -20.1% (active) in experiment [1]; -53.5% (active) in experiment [2]; 19% in experiment [3]; 16.2% in experiment [4]; 13.6% in experiment [5]; 17.1% in experiment [6].

Turning to `COc1ccc(C2C(C#N)=C(N)Oc3c2sc2ccc(C)cc32)cc1` (stereo not given), the growth in experiment [1] is 26.8%; in experiment [2], -26.4% (active); in experiment [3], 13.9%; in experiment [4] it was 19.2%; in experiment [5], 22.1%; in experiment [6], 53.2%. Further, the growth in experiment [7] was 24.2%.
